A selection: hits, their analogues and other compounds. The true share with any hit is near 3%.
Tau fibril ThT: qHTS for Inhibitors of Tau Fibril Formation, Thioflavin T Binding | 270,000 tested, 2.1% active | Potency, µM (titrated, usually from 57.4 µM), most hits filed as inhibitors | Microtubule-associated protein tau (Homo sapiens), P10636 | recombinant tau K18 P301L, heparin-induced fibrillization, ThT fluorescence; note: nearly all actives have a fitted effect of over 55% in size
Target sequence (P10636 561-689 P618L limits assumed): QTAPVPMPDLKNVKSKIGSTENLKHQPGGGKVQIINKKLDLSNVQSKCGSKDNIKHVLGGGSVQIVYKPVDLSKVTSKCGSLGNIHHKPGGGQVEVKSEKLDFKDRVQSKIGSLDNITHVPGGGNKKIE
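ThT emission at 510 nm, taken 1 hr after adding 30 uM dye, quantifies aggregates formed when 20 uM heparin acts on human tau K18 P301L for 6 hr at 37 C.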
Tau FP inhib: qHTS for Inhibitors of Tau Fibril Formation, Fluorescence Polarization. K18 P301L tau heparin fibrillization, Alexa594 FP, 6 h. Potency, µM (highest dose often 57.7 µM), usual class: inhibitors. AID 1468, 2008. Microtubule-associated protein tau (Homo sapiens), P10636. 280,000 tested, 0.39% active; note: nearly all actives have a fitted effect of over 55% in size
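FP of Alexa 594-tau after heparin (20 uM) induction. Substrate: human K18 P301L, 15 uM unlabeled, 0.24 uM labeled. Buffer 100 mM sodium acetate pH 7. 6 hr, 37 C.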
Tau fluor cs: Counterscreen qHTS for Inhibitors of Tau Fibril Formation, Fluorescence Polarization; tau K18 P301L Alexa594 fluorescence, heparin fibrillization; Potency, µM (top dose mostly 57.7 µM); AID 1463, 2008; 280,000 tested, 0.93% active; note: nearly all actives have a fitted effect of over 55% in size
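Human tau K18 P301L (15 uM unlabeled, 0.24 uM Alexa 594-labeled) in 100 mM sodium acetate pH 7 with 20 uM heparin, 6 hr at 37 C. ThT 30 uM added, 1 hr ambient; Alexa 594 FP and total fluorescence read at 555/632 nm.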
KDM4E inh: qHTS Assay for Inhibitors of Human Jumonji Domain Containing 2E (JMJD2E) | AID 2147, 2009 | Lysine-specific demethylase 4E (Homo sapiens), B2RXH2 | JMJD2E catalytic domain, FDH-coupled NADH fluorescence (FDH is formaldehyde dehydrogenase) | Potency, µM (top dose mostly 57.1 µM), most hits filed as inhibitors | 230,000 tested, 1.6% active; active = well fitted inhibition curve with a large enough effect, not every such curve was filed as active; inconclusive = small, poorly fitted or top-dose-only effect, or another doubt; inactive = no such curve, though single readings can be large or run the other way; note: nearly all actives have a fitted effect of over 50% in size
Target sequence (B2RXH2 1-337 limits assumed): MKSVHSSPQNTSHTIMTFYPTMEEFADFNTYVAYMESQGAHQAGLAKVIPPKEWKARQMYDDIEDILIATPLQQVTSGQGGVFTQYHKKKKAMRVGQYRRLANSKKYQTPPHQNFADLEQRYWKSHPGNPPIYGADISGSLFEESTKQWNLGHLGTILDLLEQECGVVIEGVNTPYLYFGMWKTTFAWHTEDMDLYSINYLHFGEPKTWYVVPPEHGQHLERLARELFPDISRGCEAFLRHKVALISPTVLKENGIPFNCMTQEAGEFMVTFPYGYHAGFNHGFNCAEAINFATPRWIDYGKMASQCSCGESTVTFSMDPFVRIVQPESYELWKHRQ
FBPA coupling cs: qHTS Assay for Inhibitors of Fructose-1,6-bisphosphate Aldolase from Giardia Lamblia: Coupling assay counterscreen | coupling enzyme system counterscreen, AmpLite Red fluorescence | activity change, negative = inhibition, % at 58.2 µM, hits read low | 290,000 tested, 0.67% active | AID 2472, 2010; in the data active = activity change below about -30%
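Counterscreen of the coupled detection system alone, without aldolase: glyceraldehyde-3-phosphate coupling enzymes plus AmpLite Red readout. Compounds at 57.5 uM final, 10 min RT preincubation, 20 min RT reaction, fluorescence 525/598 nm.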
Hits are given with their value; – = inactive; ? = inconclusive; · = no result given; [ ] = another dose, or the depositor's remark. Unless noted, calls come from the whole dose curve; as a rule, active = well fitted curve in the direction sought with a large enough effect; inconclusive = small, poorly fitted or top-dose-only effect, or another doubt; inactive = no such curve, though single readings can be large; an effect the other way counts as inactive or inconclusive.

SMILES | Tau fibril ThT | Tau FP inhib | Tau fluor cs | KDM4E inh | FBPA coupling cs
O=C(Nc1nc2c(F)cccc2s1)C1CC1 | · | · | · | · | –
O=C1C2=CC[C@H]3C(=O)N(C[C@@H]4CCCO4)C(=O)[C@@H]3[C@@H]2[C@H](O)[C@@H]2O[C@H]12 | 3.16µM | ? | –[11.6 µM] | · | –
CCN(CC)CCNC(=O)C(=O)NCC(c1cccnc1)N1CCN(c2ccccc2)CC1 (stereo unspecified) | – | – | – | · | ·
Cn1c(NC2CCCCC2)cc(=O)n(C)c1=O | · | · | · | · | –
COc1ccccc1N1C(=O)N(C(C)=O)C2C1Nc1ccccc1N2C (stereo unspecified) | ? | ? | – | ? | -40
Cc1ccccc1Nc1oc(-c2ccccc2)nc1-c1ccccc1 | – | – | – | ? | –
Nc1ncc(O)c(N)n1 | · | · | · | · | –
CCOc1ccc(N=Nc2c(=O)[nH]n3c(=O)c4c([nH]c23)CCCC4)cc1 | 1.78µM | – | ? | ? | –
CCC1=Nc2cc(C(=O)NCC3CCCO3)ccc2Sc2ccc(Br)cc21 (stereo unspecified) | ? | 4µM | ? | – | –
Cc1[nH][nH]c(=O)c1C(c1ccc(-c2ccccc2C(=O)O)o1)c1c(C)[nH][nH]c1=O | 11.2µM | ? | – | – | -47.3
CCOCCCNC(=O)/C(C#N)=C/c1ccc([N+](=O)[O-])o1 | 14.1µM | ? | – | – | –
O=c1c2ccccc2[nH]c2ccccc12 | – | – | – | ? | –
Nc1c2c(nc3ccc(Br)cc13)N(Cc1ccccc1)CC2 | ? | – | ? | ? | –
CC[n+]1ccc(C)c2cc(P(=O)(c3ccccc3)c3ccccc3)ccc21 | ? | – | – | 25µM | –
Cc1ccc(OCC(=O)OC2=C(C(=O)c3ccccc3)N(C)S(=O)(=O)c3ccccc32)cc1 | ? | ? | – | · | ·
CCOc1cc(CNCc2ccccc2)ccc1OCc1ccc(Cl)cc1 | · | · | · | · | –
NC(C(=O)O)[C@H](O)C(=O)O (stereo partly specified) | – | – | – | · | ·
COc1ccc(NC(=O)CN2CCCN(S(=O)(=O)c3ccc(Br)cc3)CC2)c(OC)c1 | ? | – | – | · | ·
CCC(NC(=O)Nc1cc(OC)ccc1OC)c1c(-n2cccc2)sc2c1CCN(CC)C2 (stereo unspecified) | ? | – | ? | · | ·
CN1CC(=O)N(CC(=O)Nc2ccc(Cl)c(C(F)(F)F)c2)c2ccccc2C1=O | – | – | – | · | ·
CCOc1ccc2nc(N3CCN(C(=O)c4ccco4)CC3)sc2c1 | ? | – | – | · | ·
COc1cc(OC)c(NC(=O)Nc2sc3nc4n(c(=O)c3c2C)CCC(C)CC4)cc1Cl (stereo unspecified) | ? | – | 4µM[quencher] | · | ·
CC(=O)c1ccc(Nc2cc(C)nc3nc(Cc4ccc(Cl)cc4)nn23)cc1 | – | – | – | · | ·
CCc1ccc(NC(=O)C(C)n2nnc3sc(-c4ccccc4)cc3c2=O)cc1 (stereo unspecified) | 28µM | ? | – | · | ·
O=C(Nc1ccc(F)cc1)Nc1nnc(COc2ccccc2F)s1 | – | 14µM | ? | – | –
SMILES | Tau fibril ThT | Tau FP inhib | Tau fluor cs | KDM4E inh | FBPA coupling cs
O=[N+]([O-])c1ccc(O)c(-c2nc(-c3ccccc3)c(-c3cccs3)[nH]2)c1 | 20µM | – | 11.2µM[quencher] | – | –
CC1=CC(C)(C)n2c(O)c(N=N)c3c(C)ccc1c32 | – | – | – | – | –
Cc1ccc(NCc2ccccc2OCc2ccccc2F)cc1 | – | – | ? | – | –
O=C(Nn1c(O)c(C=C2N=c3ccccc3=N2)sc1=S)c1cccc(Cl)c1 | ? | ? | 13µM[quencher] | – | –
CCOC(=O)[C@H](Cc1ccc(O)cc1)NC(=O)c1ccccc1 | · | · | · | · | –
CC(=O)Cn1ncc(Br)c(Br)c1=O | ? | ? | – | – | –
Oc1ccc(NCc2ccccc2OCc2ccccc2Cl)cc1 | 28µM | – | 16µM[quencher] | · | ·
COc1cc(-c2nc(SCC(=O)Nc3ccc(C)cc3)c(-c3ccc(F)cc3)[nH]2)cc(OC)c1OC | – | – | 4.47µM[quencher] | · | ·
COc1ccc(CCNC(=O)C(=O)NCC(c2cccs2)S(=O)(=O)c2cccs2)cc1 (stereo unspecified) | – | – | – | · | ·
Cc1ccc(-n2[nH]c(C)c(/C=N/Nc3ccc([N+](=O)[O-])cc3[N+](=O)[O-])c2=O)cc1 | 1.6µM | 10µM | 3.2µM[quencher] | – | –
COc1cc(OC)c(NC(=S)Nc2cc(Cl)cc(Cl)c2)cc1Cl | ? | – | 25.1µM[quencher] | – | –
CCOc1ccc2c(O)csc2c1 | 25.1µM | ? | – | – | –
COc1cccc(Nc2nc(-c3ccc(O)cc3)cs2)c1 | 11µM | – | 14µM[quencher] | – | –
O=[N+]([O-])c1cc(-c2ncccn2)c([N+](=O)[O-])s1 | 11.2µM | – | ? | – | -83.7
CCc1nn2c(-c3ccco3)ccnc2c1-c1ccc(F)cc1 | ? | – | – | · | ·
Cc1ccc(-c2cc3c(nn2)-c2ccccc2C3=O)cc1 | · | – | – | – | –
Cc1ccccc1OCc1ccc(-c2nc(C#N)c(N3CCC(C(N)=O)CC3)o2)o1 | – | – | ? | · | ·
Oc1ccc(-c2csc(-c3cccnc3)n2)cc1O | · | – | ? | 14.1µM | –
COc1ccc(C(=O)c2cc([N+](=O)[O-])ccc2N2CCN(C)CC2)cc1 | – | – | – | 1µM | –
CCOC(=O)Cc1csc(NC(=O)c2ccc(Br)o2)n1 | – | – | – | – | –
CC12CCC=CC1C(c1ccc(F)c(Br)c1)N(Cc1ccccc1)C2=O (stereo unspecified) | · | · | · | · | –
COc1cccc(/C=N/NC(=O)c2[nH]c(C)c(C(=O)N/N=C/c3cccc(OC)c3O)c2C)c1O | ? | – | ? | 25µM | –
Cc1c(Cl)cccc1-n1nc(C)c2c(C)cc(=O)n(CC(=O)N3CCCc4ccccc43)c21 | – | – | – | · | ·
COC(=O)C1=C(C(=O)OC)[C@@H]2N(C)c3ccc(OC)cc3[C@@]23C[C@@H](C(=O)OC)N(C(C)=O)C3=N1 | –[11.5 µM] | –[11.6 µM] | –[11.6 µM] | –[11.4 µM] | –
CC1(C)CC(=O)C(C(c2ccco2)C2C(=O)CC(C)(C)CC2=O)C(=O)C1 | 28.2µM | ? | – | – | –
SMILES | Tau fibril ThT | Tau FP inhib | Tau fluor cs | KDM4E inh | FBPA coupling cs
Cc1oc(-c2cccc(Cl)c2)nc1CN1CCC(C(=O)NCc2ccc(F)cc2)CC1 | – | – | – | · | ·
Cc1ccc(N2CCN(C(=O)c3cn(C)c4ccc(S(=O)(=O)N5CCCC5)cc4c3=O)CC2C)cc1 (stereo unspecified) | – | – | – | · | ·
COCCNC(=O)CSc1nc(-c2ccc(F)cc2)[nH]c1-c1ccc(Cl)cc1 | – | ? | ? | · | ·
N#C/C(=C/c1ccc(N2CCCCCC2)o1)c1cccc(F)c1 | 14µM | ? | ? | – | -48
Cc1ccc(C(=O)Nn2c(O)c(C=C3N=c4ccccc4=N3)sc2=S)cc1 | ? | – | ? | – | –
CCN(CC)C(=O)c1sc(NC(=O)C(C)Sc2nc(-c3ccccc3)cc(C(F)(F)F)n2)c(C(=O)OC)c1C (stereo unspecified) | 25µM | ? | – | · | ·

Screening results (PubChem)
